Experimental data taken from PubChem BioAssay (NCI).
Several values for one entry are separate records, joined by “and”; a condition that tells them apart may be missing. Identical values can stand only once. About 83,000 compounds went through this panel and 20% of them were active in at least one assay; those are over-represented in the sample as a whole.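 Interpretation: 100, growth as untreated; towards 0, rising growth inhibition; 0, no net growth; 0 to -100, cell death. Compounds scoring below 10 were considered active.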 Activity calls are given as the source filed them.

Columns and labels:
Assay in all cases: NCI-60 one-dose screen, 48 h (100 = growth as untreated, 0 = no growth, -100 = all killed)
MOLT-4 leukemia = conditions: 10 µM
SR leukemia = conditions: 10 µM
RPMI-8226 leukemia = conditions: 10 µM
OVCAR-8 ovarian = conditions: 10 µM
OVCAR-5 ovarian = conditions: 10 µM
OVCAR-4 ovarian = conditions: 10 µM
SK-OV-3 ovarian = conditions: 10 µM
IGROV1 ovarian = conditions: 10 µM
OVCAR-3 ovarian = conditions: 10 µM
HS 578T breast = conditions: 10 µM
NCI/ADR-RES ovarian = conditions: 10 µM
BT-549 breast = conditions: 10 µM
MDA-MB-435 melanoma = conditions: 10 µM
SW-620 colon = conditions: 10 µM
HCT-116 colon = conditions: 10 µM
HCC-2998 colon = conditions: 10 µM
T-47D breast = conditions: 10 µM
KM12 colon = conditions: 10 µM
MCF7 breast = conditions: 10 µM unless noted

Measured: growth

[Cl][Sn]([c]1ccccc1)([c]1ccccc1)[c]1ccccc1
active: MOLT-4 leukemia -7.21% | SR leukemia -21% | RPMI-8226 leukemia -28% | OVCAR-8 ovarian -74.5% | OVCAR-5 ovarian -84.1% | OVCAR-4 ovarian -88.9% | SK-OV-3 ovarian -97.3% | IGROV1 ovarian -76.8% | OVCAR-3 ovarian -94.2% | HS 578T breast 0.581% | NCI/ADR-RES ovarian -37.7% | BT-549 breast -83.1% | MDA-MB-435 melanoma -83.9% | SW-620 colon -56.2% | HCT-116 colon -97.3% | HCC-2998 colon -83.9%

N#CCc1ccccc1
inactive: MOLT-4 leukemia 97.9% | SR leukemia 104% | RPMI-8226 leukemia 101% | OVCAR-8 ovarian 105% | OVCAR-5 ovarian 101% | OVCAR-4 ovarian 94.6% | SK-OV-3 ovarian 98.4% | IGROV1 ovarian 115% | OVCAR-3 ovarian 111% | HS 578T breast 106% | NCI/ADR-RES ovarian 103% | T-47D breast 103% | BT-549 breast 91.7% | MDA-MB-435 melanoma 110% | SW-620 colon 100% | HCT-116 colon 102% | HCC-2998 colon 106% | KM12 colon 111%

O=[N+]([O-])/C=C/c1ccc([N+](=O)[O-])cc1
-51.5% (active) and 17.3% (inactive): RPMI-8226 leukemia
-75.2% (active) and 88.7% (inactive): BT-549 breast
inactive: MOLT-4 leukemia 47% and 47.8% | OVCAR-8 ovarian 28% and 92% | OVCAR-5 ovarian 71.7% and 125% | OVCAR-4 ovarian 85.6% and 86.6% | SK-OV-3 ovarian 92.6% and 110% | NCI/ADR-RES ovarian 78.7% and 85.8% | T-47D breast 48.7% and 57.1%
-98.4% (active) and 36.6% (inactive): OVCAR-3 ovarian
-48.9% (active) and 81.1% (inactive): MDA-MB-435 melanoma
-20.2% (active) and 66.6% (inactive): IGROV1 ovarian
-72.6% (active) and 12.2% (inactive): SW-620 colon
-2.35% (active) and 93.8% (inactive): HS 578T breast
3.64% (active) and 20.5% (inactive): SR leukemia
-93% (active) and 48.4% (inactive): HCT-116 colon
-91% (active) and 98.9% (inactive): HCC-2998 colon

C=NCC#N
inactive: MOLT-4 leukemia 94.6% and 107% | SR leukemia 83.8% and 108% | RPMI-8226 leukemia 92.4% and 115% | OVCAR-8 ovarian 104% and 108% | OVCAR-5 ovarian 98.8% and 93.5% | OVCAR-4 ovarian 114% and 108% | SK-OV-3 ovarian 113% and 96.6% | IGROV1 ovarian 110% and 115% | OVCAR-3 ovarian 105% and 119% | HS 578T breast 124% | NCI/ADR-RES ovarian 102% and 107% | T-47D breast 98.8% and 93.6% | BT-549 breast 103% and 89.3% | MDA-MB-435 melanoma 100% and 113% | SW-620 colon 100% and 115% | MCF7 breast 109% and 92.1% | HCT-116 colon 98.2% and 107% | HCC-2998 colon 100% and 125% | KM12 colon 99.4% and 109%

COc1ccc(/C=C(\C)[N+](=O)[O-])cc1OC
inactive: OVCAR-5 ovarian 67.8% | OVCAR-4 ovarian 17.2% | SK-OV-3 ovarian 104% | HS 578T breast 65.7% | NCI/ADR-RES ovarian 90.5% | HCC-2998 colon 94.3%
active: MOLT-4 leukemia -25% | SR leukemia -17.4% | RPMI-8226 leukemia -20.2% | OVCAR-8 ovarian -27.8% | IGROV1 ovarian -18.5% | OVCAR-3 ovarian -76.3% | T-47D breast -21.6% | BT-549 breast -29.7% | MDA-MB-435 melanoma -59.1% | SW-620 colon -42.4% | MCF7 breast -34.6% | HCT-116 colon -28.9%

O=C(CBr)Nc1ccccc1
inactive: MOLT-4 leukemia 42.6% | SR leukemia 48.1% | RPMI-8226 leukemia 100% | OVCAR-8 ovarian 98% | OVCAR-5 ovarian 128% | OVCAR-4 ovarian 92.5% | SK-OV-3 ovarian 113% | IGROV1 ovarian 106% | OVCAR-3 ovarian 98.3% | HS 578T breast 99.9% | NCI/ADR-RES ovarian 103% | T-47D breast 92.6% | BT-549 breast 87% | MDA-MB-435 melanoma 102% | SW-620 colon 59.9% | MCF7 breast 68.6% | HCT-116 colon 84.7% | HCC-2998 colon 105% | KM12 colon 102%

CN(CCCl)c1ccc(/C=C/C2=[N+](C)c3ccccc3C2(C)C)cc1
inactive: SR leukemia 12.3% | RPMI-8226 leukemia 10.6% | OVCAR-8 ovarian 13.1% | OVCAR-5 ovarian 70.8% | OVCAR-4 ovarian 37.6% | IGROV1 ovarian 35.1% | HS 578T breast 60.1% | NCI/ADR-RES ovarian 105% | T-47D breast 29.3% | BT-549 breast 20.7% | MDA-MB-435 melanoma 12% | SW-620 colon 19.8% | HCC-2998 colon 26% | KM12 colon 12.6%
active: MOLT-4 leukemia -13.1% | SK-OV-3 ovarian -3.38% | OVCAR-3 ovarian -10.6% | HCT-116 colon 7.48%

COc1cc([C@@H]2c3cc4c(c(O)c3C[C@H]3COC(=O)[C@@H]32)OCO4)cc(OC)c1OC
active: MOLT-4 leukemia -30.2% | SR leukemia -3.92% | RPMI-8226 leukemia -53.3% | SK-OV-3 ovarian -0.464% | IGROV1 ovarian -32.1% | OVCAR-3 ovarian -48.9% | HS 578T breast -10.6% | NCI/ADR-RES ovarian -28.9% | BT-549 breast -12.9% | MDA-MB-435 melanoma -19.6% | HCT-116 colon -38.4% | HCC-2998 colon -54.8%
inactive: OVCAR-8 ovarian 16.4% | OVCAR-5 ovarian 32.8% | OVCAR-4 ovarian 49.9% | T-47D breast 60.8% | SW-620 colon 15.9%

Cc1cc(C(C)(C)c2ccc(O)c(C)c2)ccc1O
inactive: MOLT-4 leukemia 78.9% | SR leukemia 92.2% | RPMI-8226 leukemia 93.6% | OVCAR-8 ovarian 81.8% | OVCAR-5 ovarian 88.1% | OVCAR-4 ovarian 83.9% | SK-OV-3 ovarian 102% | IGROV1 ovarian 106% | OVCAR-3 ovarian 85.9% | HS 578T breast 89.2% | NCI/ADR-RES ovarian 88.1% | T-47D breast 81.3% | BT-549 breast 108% | MDA-MB-435 melanoma 80.4% | SW-620 colon 97.2% | MCF7 breast 119% | HCT-116 colon 86.4% | HCC-2998 colon 104%

Cc1ccc(C(=O)C2C(c3ccccc3)N2C2CCCCC2)cc1 (configuration not stated)
inactive: MOLT-4 leukemia 94.9% and 93.3% | SR leukemia 94.4% and 97.4% | RPMI-8226 leukemia 78.5% and 94.1% | OVCAR-8 ovarian 103% and 101% | OVCAR-5 ovarian 97.4% and 95.9% | OVCAR-4 ovarian 98.4% and 87.2% | SK-OV-3 ovarian 102% and 96.2% | IGROV1 ovarian 119% and 92.4% | OVCAR-3 ovarian 114% and 108% | HS 578T breast 102% and 97.1% | NCI/ADR-RES ovarian 103% and 99.7% | T-47D breast 87.8% and 89.7% | BT-549 breast 104% and 105% | MDA-MB-435 melanoma 95% and 88.3% | SW-620 colon 106% and 95.2% | MCF7 breast 97% and 94.2% | HCT-116 colon 92.5% and 75.3% | HCC-2998 colon 114% and 113% | KM12 colon 111% and 100%

[Cl][Hg][c]1ccc2ccccc2c1
active: MOLT-4 leukemia -1.79% | SR leukemia -38% | RPMI-8226 leukemia -11.1% | OVCAR-8 ovarian -43.9% | OVCAR-5 ovarian -13.7% | OVCAR-4 ovarian -89.7% | SK-OV-3 ovarian 2.89% | IGROV1 ovarian -76.6% | OVCAR-3 ovarian -97.8% | HS 578T breast 2.36% | T-47D breast -56.8% | BT-549 breast -99% | MDA-MB-435 melanoma -76.2% | SW-620 colon -92.4% | HCT-116 colon -100% | HCC-2998 colon -49% | KM12 colon 1.74%
inactive: NCI/ADR-RES ovarian 63.9%

O=[N+]([O-])/C=C/c1ccc(Cl)cc1[N+](=O)[O-]
active: MOLT-4 leukemia 2.69% | SR leukemia 4.94% | RPMI-8226 leukemia -11.3% | OVCAR-4 ovarian 10% | OVCAR-3 ovarian -31.5% | HS 578T breast -6.61% | T-47D breast -6.41% | SW-620 colon -90.2% | HCT-116 colon -100%
inactive: OVCAR-8 ovarian 17.8% | OVCAR-5 ovarian 75.2% | SK-OV-3 ovarian 99.2% | IGROV1 ovarian 17.8% | NCI/ADR-RES ovarian 32.1% | MDA-MB-435 melanoma 76.8% | HCC-2998 colon 105%

O=[N+]([O-])c1ccc(Br)c([N+](=O)[O-])c1
inactive: MOLT-4 leukemia 68.4% | SR leukemia 21.8% | RPMI-8226 leukemia 102% | OVCAR-8 ovarian 91.9% | OVCAR-5 ovarian 108% | OVCAR-4 ovarian 103% | SK-OV-3 ovarian 113% | IGROV1 ovarian 63.5% | OVCAR-3 ovarian 87.8% | HS 578T breast 105% | NCI/ADR-RES ovarian 99% | T-47D breast 54.4% | BT-549 breast 104% | MDA-MB-435 melanoma 102% | SW-620 colon 44.4% | MCF7 breast 52.5% | HCT-116 colon 32.3% | HCC-2998 colon 96.2% | KM12 colon 53.6%
